For 39 compounds, outcome and AC50 results are on record in PubChem BioAssay (NCATS).

Active and inactive are the calls of the source. Calls follow the shape of the full dose curve.

The conditions of the assay: Ebola virus entry assay, ratio channel readout.
In the case of `O=C(O)C[C@H](O)C[C@H](O)/C=C/c1c(C2CC2)nc2ccccc2c1-c1ccc(F)cc1`, the outcome was inactive.

For `CCN1C(=O)NC(c2ccccc2)C1=O` (centres undefined), the outcome was inactive.

Take `Nc1nc(=O)n([C@@H]2CS[C@H](CO)O2)cc1F`: the outcome was inactive.

Take `CC(C)(C)NC[C@H](O)COc1ccccc1C1CCCC1`: the AC50 (commonly the midpoint of the concentration-response curve, whichever way the signal moves) is 3.55 µM (active).

On to `CN=C1CN(O)C(c2ccccc2)=c2cc(Cl)ccc2=N1`, for which the outcome was inactive.

Take `CNCCC=C1c2ccccc2CCc2ccccc21`: the concentration at half-maximal activity (AC50) is 7.95 µM (active).

Turning to `CC(=O)NC[C@H]1CN(c2ccc(N3CCOCC3)c(F)c2)C(=O)O1`, the outcome was inactive.

As for `CCN(CC)CC#CCOC(=O)C(O)(c1ccccc1)C1CCCCC1` (centres undefined), the outcome was inactive.

As for `Nc1nc(NC2CC2)c2ncn([C@@H]3C=C[C@@H](CO)C3)c2n1`, the outcome was inactive.

Take `CN1C(=O)C(O)N=C(c2ccccc2)c2cc(Cl)ccc21` (centres undefined): the result was inactive.

Consider `CCCCC(=O)N(Cc1ccc(-c2ccccc2-c2nn[nH]n2)cc1)[C@@H](C(=O)O)C(C)C`, for which the outcome was inactive.

As for `CC=CC1=C(C(=O)O)N2C(=O)[C@H](NC(=O)[C@H](N)c3ccc(O)cc3)[C@@H]2SC1`, the outcome was inactive.

On to `CO[C@@]1(NC(=O)C2SC(=C(C(N)=O)C(=O)O)S2)C(=O)N2C(C(=O)O)=C(CSc3nnnn3C)CS[C@@H]21` (some centres undefined), for which the result was inactive.

With `CCCCCCCN(CC)CCCC(O)c1ccc(NS(C)(=O)=O)cc1` (centres undefined), the result was inactive.

In the case of `CC(C)(O/N=C(\C(=O)N[C@@H]1C(=O)N2C(C(=O)[O-])=C(C[n+]3ccccc3)CS[C@H]12)c1csc(N)n1)C(=O)O`, the result was inactive.

On to `O=C(O[C@H]1CN2CCC1CC2)N1CCc2ccccc2[C@@H]1c1ccccc1`, for which the AC50 is 7.95 µM (active).

Take `CC[C@H]1OC(=O)[C@H](C)[C@@H](O[C@H]2C[C@@](C)(OC)[C@@H](O)[C@H](C)O2)C(C)[C@@H](O[C@@H]2O[C@H](C)C[C@H](N(C)C)[C@@H]2O)[C@](C)(OC)C[C@@H](C)C(=O)[C@H](C)[C@@H](O)[C@]1(C)O` (some centres undefined): the AC50 is 7.95 µM (active).

For `CN(C)CCOc1ccc(/C(=C(/CCCl)c2ccccc2)c2ccccc2)cc1`, the outcome was inactive.

As for `CO/N=C(\C(=O)N[C@@H]1C(=O)N2C(C(=O)O)=CCS[C@H]12)c1csc(N)n1`, the outcome was inactive.

For `Nc1nc2ccc(OC(F)(F)F)cc2s1`, the outcome was inactive.

Take `C=CC(N)CCC(=O)O` (centres undefined): the result was inactive.

For `C[C@]1(O)CC[C@H]2[C@@H]3CCC4=CC(=O)CC[C@]4(C)[C@@]3(F)[C@@H](O)C[C@@]21C`, the result was inactive.

Turning to `CC(C)[C@H]1C(=O)N2CCC[C@H]2[C@]2(O)O[C@](NC(=O)[C@@H]3C[C@@H]4c5cccc6[nH]cc(c56)C[C@H]4N(C)C3)(C(C)C)C(=O)N12`, the result was inactive.

On to `CN[C@@H]1[C@H](O[C@H]2[C@H](O[C@H]3[C@H](O)[C@@H](O)[C@H](N=C(N)N)[C@@H](O)[C@@H]3N=C(N)N)O[C@@H](C)[C@]2(O)C=O)O[C@@H](CO)[C@H](O)[C@H]1O`, for which the result was inactive.

For the compound `Nc1ccc(C(=O)O)c(O)c1`, the outcome was inactive.

Turning to `CCC(=O)OC(OP(=O)(CCCCc1ccccc1)CC(=O)N1C[C@H](C2CCCCC2)C[C@H]1C(=O)O)C(C)C` (some centres undefined), the outcome was inactive.

As for `CCC[C@@]1(CCc2ccccc2)CC(O)=C([C@H](CC)c2cccc(NS(=O)(=O)c3ccc(C(F)(F)F)cn3)c2)C(=O)O1`, the result was inactive.

With `CC(C)(C)NC(=O)[C@@H]1C[C@@H]2CCCC[C@@H]2CN1C[C@@H](O)[C@H](Cc1ccccc1)NC(=O)[C@H](CC(N)=O)NC(=O)c1ccc2ccccc2n1`, the outcome was inactive.

On to `COc1cc([C@@H]2c3cc4c(cc3[C@@H](O[C@@H]3O[C@@H]5CO[C@@H](c6cccs6)O[C@@H]5[C@H](O)[C@@H]3O)[C@H]3COC(=O)[C@H]23)OCO4)cc(OC)c1O`, for which the outcome was inactive.

For `CCOC(=O)[C@H](CCc1ccccc1)N[C@H]1CCCN2CCC[C@@H](C(=O)O)N2C1=O`, the result was inactive.

Regarding `Cn1nnc2c(C(N)=O)ncn2c1=O`, the outcome was inactive.

Turning to `CN1CCN2c3ncccc3Cc3ccccc3C2C1` (centres undefined), the result was inactive.

Turning to `O=C1Nc2ccc(Cl)cc2C(c2ccccc2Cl)=NC1O` (centres undefined), the outcome was inactive.

Consider `CN[C@@H]1CCc2[nH]c3ccc(C(N)=O)cc3c2C1`, for which the outcome was inactive.

For `CC(C)C[C@H]1C(=O)N2CCC[C@H]2[C@]2(O)O[C@](NC(=O)[C@@H]3C=C4c5cccc6[nH]c(Br)c(c56)C[C@H]4N(C)C3)(C(C)C)C(=O)N12`, the result was inactive.

Turning to `Cc1nnc2n1-c1ccc(Cl)cc1C(c1ccccc1)=NC2`, the result was inactive.

Consider `CO[C@@H]1[C@@H](O[C@@H]2O[C@H](C)[C@@H](O[C@H]3C[C@@](C)(O)[C@@H](O)[C@H](C)O3)[C@H](N(C)C)[C@H]2O)[C@@H](CC=O)C[C@@H](C)[C@@H](O[C@@H]2CC[C@H](N(C)C)[C@@H](C)O2)/C=C/C=C/C[C@@H](C)OC(=O)C[C@H]1O`, for which the outcome was inactive.

Consider `CN1[C@@H]2CC[C@H]1CC(OC(c1ccccc1)c1ccccc1)C2` (some centres undefined), for which the AC50 was 3.55 µM (active).

Regarding `CN[C@H](CC(C)C)C(=O)N[C@H]1C(=O)N[C@@H](CC(N)=O)C(=O)N[C@H]2C(=O)N[C@H]3C(=O)N[C@H](C(=O)N[C@@H](C(=O)O)c4cc(O)cc(O)c4-c4cc3ccc4O)[C@H](O)c3ccc(c(Cl)c3)Oc3cc2cc(c3O[C@@H]2O[C@H](CO)[C@@H](O)[C@H](O)[C@H]2O[C@H]2C[C@](C)(N)C(O)[C@H](C)O2)Oc2ccc(cc2Cl)[C@H]1O` (some centres undefined), the result was inactive.
